This is a sample that favours compounds with a hit; in the whole collection about 21% have one here.
SARS PLpro yeast-1: inhibitors of SARS-CoV papain-like protease in yeast | S. cerevisiae expressing SARS-CoV PLpro, growth rescue | Potency, µM (series often up to 32.9 µM), most hits filed as activators | 330,000 compounds, 0.19% hits; note: nearly all actives have a fitted effect of over 55% in size
Pf growth 96h: P. falciparum growth inhibition at 96 hours; P. falciparum luciferase reporter growth, 96 h; Potency, µM (series often up to 28.7 µM), hits mostly inhibitors; 320,000 compounds, 6.9% hits; AID 504834; active = well fitted inhibition curve with a large enough effect; inconclusive = small, poorly fitted or top-dose-only effect, or another doubt; inactive = no such curve, though single readings can be large or run the other way
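P. falciparum expressing integrated firefly luciferase grown in erythrocytes (2% hematocrit, 0.05% parasitemia final) with compounds for 96 hours at 37 C, 5% CO2. Growth inhibition read as loss of luminescence after adding luciferase detection reagent.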
NS1 function inh: influenza NS1 inhibition; Potency, µM (top dose mostly 46.1 µM); 270,000 compounds, 0.4% hits; AID 2326; note: actives are rising curves; nearly all actives have a fitted effect of over 50% in size
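In this qHTS, NS1 from influenza A is expressed in budding yeast, where it slows growth. Cells are switched from glucose to 2% galactose medium (pH 6.0, -URA), treated with compound, and growth recovery is read at OD600.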
Shiga toxin inh: inhibitors of Shiga toxin in Vero cells. Vero cells, Shiga toxin protein synthesis inhibition reporter. inhibition, % at 38.7 µM. 290,000 compounds, 9.2% hits. AID 2315; in the data active = inhibition mostly above about 28%, no sharp cut-off; inactive = mostly below about 43%
Pf growth 48h: inhibits P. falciparum growth in the first generation, 48 h; P. falciparum luciferase growth in erythrocytes, 48 h; Potency, µM (top dose mostly 28.7 µM), hits mostly inhibitors; 310,000 compounds, 5.9% hits; active = well fitted inhibition curve with a large enough effect; inconclusive = small, poorly fitted or top-dose-only effect, or another doubt; inactive = no such curve, though single readings can be large or run the other way
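Read-out is firefly luciferase luminescence from an integrated reporter in P. falciparum, so falling signal marks reduced parasite growth. Infected erythrocytes were at 2% hematocrit and 0.1% parasitemia (final) in Albumax-supplemented RPMI 1640.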
Cycloheximide cs: affects cycloheximide protein synthesis inhibition readout, counter-screen. 300,000 compounds, 12% hits. max response, %. AID 2314. cell reporter, cycloheximide protein synthesis inhibition counterscreen; in the data active = max response mostly above about 13%, no sharp cut-off; inactive = mostly below about 14%; note: read at 38.3 µM for the half of the compounds with a filed dose
SARS PLpro yeast-2: Validates SARS-CoV PLpro inhibitor hits in yeast. AID 652038. calls only. shares compounds with SARS PLpro yeast-1. yeast expressing SARS-CoV PLpro, growth phenotype rescue. 1,000 compounds, 19% hits; call rule not given here
Numbers stand for hits; [ ] = dose if it differs, or a comment. Unless noted, calls come from the whole dose curve.

`O=c1c2ccccc2nc(N/N=C/c2c(O)ccc3ccccc23)n1O` gave SARS PLpro yeast-1 13µM, Pf growth 96h 0.47µM, NS1 function inh inactive, Shiga toxin inh 53, Pf growth 48h 0.52µM, Cycloheximide cs 40 and SARS PLpro yeast-2 active.
CC(=O)c1cccc(NC(=O)CSc2ccc(-c3ccccn3)nn2)c1 was read as SARS PLpro yeast-1 inconclusive, Pf growth 96h inconclusive, NS1 function inh inactive, Shiga toxin inh inactive, Pf growth 48h inconclusive, Cycloheximide cs inactive and SARS PLpro yeast-2 active.
Screening O=[N+]([O-])c1cccc(-c2nc3ccc([N+](=O)[O-])cc3[nH]2)c1 returned SARS PLpro yeast-1 inactive, Pf growth 96h inactive, Shiga toxin inh inactive, Pf growth 48h inconclusive and Cycloheximide cs inactive.
`CN(C)c1ccc(CNc2ncnc3sccc23)cc1` gave SARS PLpro yeast-1 inactive, Pf growth 96h inactive, NS1 function inh inactive, Shiga toxin inh inactive, Pf growth 48h inactive and Cycloheximide cs inactive.
For CN1CCC(NC(=S)Nc2cccc([N+](=O)[O-])c2)CC1 the results were SARS PLpro yeast-1 inactive, Pf growth 96h inconclusive, Shiga toxin inh inactive, Pf growth 48h inactive[5.75 µM] and Cycloheximide cs inactive.
CN(C)CCP(=O)(c1ccccc1)c1ccccc1 was read as SARS PLpro yeast-1 inactive, Pf growth 96h inactive, NS1 function inh inactive, Shiga toxin inh inactive, Pf growth 48h inactive and Cycloheximide cs inactive.
CCOC(=O)C1CCN(S(=O)(=O)c2ccc3[nH]c(=O)c(=O)[nH]c3c2)CC1 was read as SARS PLpro yeast-1 inactive, Pf growth 96h inactive, Shiga toxin inh inactive, Pf growth 48h inactive and Cycloheximide cs inactive.
CCOC(=O)c1c(NC(=O)Nc2ccccc2)sc(C)c1C was read as SARS PLpro yeast-1 inactive, Pf growth 96h inactive, NS1 function inh inactive, Shiga toxin inh inactive, Pf growth 48h inactive and Cycloheximide cs inactive.
Cn1c(N)c(C(=O)COC(=O)CCc2c[nH]c3ccccc23)c(=O)n(C)c1=O was read as SARS PLpro yeast-1 3.5µM, Pf growth 96h inactive, NS1 function inh inactive, Shiga toxin inh inactive, Cycloheximide cs inactive and SARS PLpro yeast-2 inactive.
COc1ccccc1[C@@H]1C(c2cccc(C)c2)=NN(c2ccc(Br)cc2)[C@H]1C(=O)N1CCOC1=O was read as SARS PLpro yeast-1 3.98µM, Shiga toxin inh inactive, Cycloheximide cs inactive and SARS PLpro yeast-2 inactive.
Screening Cc1cc(NC(=O)CSc2ccccc2)no1 returned SARS PLpro yeast-1 inactive, NS1 function inh inconclusive, Shiga toxin inh inactive, Pf growth 48h inactive and Cycloheximide cs inactive.
`CC(=O)Nc1nc2cc(N)ccc2s1` gave SARS PLpro yeast-1 inactive, Pf growth 96h inconclusive and Pf growth 48h inactive.
Screening CCN(Cc1ccccc1)S(=O)(=O)c1ccc(C(=O)N2CCN(c3nc4ccccc4s3)CC2)cc1 returned SARS PLpro yeast-1 2.82µM, Pf growth 96h inactive, NS1 function inh inactive, Shiga toxin inh inactive, Pf growth 48h inactive, Cycloheximide cs inactive and SARS PLpro yeast-2 inactive.
Screening Cc1c(Cl)cccc1NC(=O)NN1CCN(C)CC1 returned SARS PLpro yeast-1 inactive, Pf growth 96h inactive, NS1 function inh inactive, Shiga toxin inh inactive, Pf growth 48h inactive and Cycloheximide cs inactive.
Screening Cc1cc(-c2cc(C(=O)NCc3ccccc3)on2)nc(NC2CCCC2)n1 returned SARS PLpro yeast-1 inactive, Pf growth 96h inconclusive, NS1 function inh inactive, Shiga toxin inh inactive, Pf growth 48h inconclusive and Cycloheximide cs inactive.
For CCc1ccc(Oc2cc(C)nc(N)n2)cc1 the results were SARS PLpro yeast-1 15.8µM, Pf growth 96h inactive, NS1 function inh inactive, Shiga toxin inh 65.2, Pf growth 48h inactive, Cycloheximide cs 26.5 and SARS PLpro yeast-2 inactive.
CC1CCN(c2c([N+](=O)[O-])nn(-c3ccc4c(c3)OCCO4)[n+]2[O-])CC1 was read as SARS PLpro yeast-1 3.98µM, NS1 function inh inactive, Shiga toxin inh 162.2, Cycloheximide cs 61.4 and SARS PLpro yeast-2 inactive.

Bioassay records deposited in PubChem BioAssay by National Center for Advancing Translational Sciences (NCATS).
